Measured values from PubChem BioAssay (NCATS).
The other results are listed elsewhere or left out. Records with an inconclusive call do not appear. Unmarked numbers belong to inactive results. Activity calls are given as the source filed them. The call rests on the fitted dose curve; in most records, active means well fitted inhibition curve with a large enough effect; inconclusive means small, poorly fitted or top-dose-only effect; inactive means no such curve, though single readings can be large or run the other way.
On the % scale 0 is the no-effect control and ±100 the full control effect; potency means the concentration at half of the fitted maximal effect.

Experiment: qHTS for Inhibitors of WRN Helicase: Thiazole Orange DNA Binding Counterscreen (AID 720499);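 further: drop in dye fluorescence marks compound binding to DNA; nearly all actives have a fitted effect of over 60% in size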
Details: thiazole orange DNA binding displacement, fluorescence; series mostly up to 57.1 µM; activity change, negative = inhibition: at the top concentration
Source text: Inhibition of DNA repair is proposed as a strategy for combating cancer. Synthetic lethality is an approach that exploits preexisting DNA repair deficiencies in certain tumors to develop inhibitors of DNA repair pathways that compensate for the tumor-associated DNA repair deficiency. Because helicases play critical roles in the DNA damage response and in DNA repair, particularly in actively dividing and replicating cells, characterization of synthetic lethal relationships of DNA helicases may be of value in developing improved anticancer treatment strategies; moreover, small molecules that specifically target a given DNA helicase may be useful for understanding its role in cellular nucleic acid metabolism. The goal of this project is to identify small molecule, non-covalent chemical inhibitors of the Werner syndrome (WS) helicase (WRN), which plays an important role in cell proliferation, the replication stress response, and DNA repair. […] The WRN gene product that is defective in the chromosomal instability disorder has DNA helicase and exonuclease activities and interacts with a number of nuclear proteins to maintain genomic stability.
A 1536-well format, fluorescence based, high-throughput screen (AID 651768) has been developed in collaboration with the Brosh Laboratory at the National Institute of Aging (NIA) to screen for inhibitors of the WRN. The Thiazole Orange (ThO) DNA binding (TO-binding) is used to eliminate inhibitors that operate via nonspecific DNA binding. This displacement assay is miniaturized for a 1536-well format and utilizes a ThO dye bound to unlabeled DNA. Inactivation or no significant activity is the desired outcome for this assay.
NIH Chemical Genomics Center [NCGC]
NIH Molecular Libraries Probe Centers Network [MLPCN]
Assay Submitter (PI): Robert Brosh, National Institute of Aging
Compounds were added to a 4 uL mixture of 50 nM DNA and 100 nM ThO via pintool transfer. The fluorescence signal (excitation 480 nm, emission 530 nm) was measured after 15 min incubation at room temperature using the ViewLux CCD imager.
In the case of Cc1ccc(-c2nc(SCc3ccc(Br)cc3)n3[nH]c(=O)cc3n2)cc1, the “activity change, negative = inhibition” value is reported as -11.6%. With COc1ccc(Cl)cc1NC(=O)CCS(=O)(=O)c1ccc(Br)cc1 the “activity change, negative = inhibition” value was 5.15%. For CC1=NN(c2ccc(Cl)c(C(=O)O)c2)C(=O)/C1=C/c1ccc(-c2ccccc2[N+](=O)[O-])o1, the “activity change, negative = inhibition” value was -6.2%. With CN(C)c1nc(Nc2ccc(Cl)c(Cl)c2)nc(N(C)C)n1 the “activity change, negative = inhibition” value was 0.225%. For CN1CCN(S(=O)(=O)c2cccc(C(=O)Nc3sccc3C#N)c2)CC1, the “activity change, negative = inhibition” value was 155%. With CCOc1ccccc1C(=O)NCc1ccco1 the “activity change, negative = inhibition” value was -12.7%. In the case of COC(=O)/C=C\C(=O)Nc1cccc([N+](=O)[O-])c1, the “activity change, negative = inhibition” value is reported as 0.928%. With CC(=O)N(C1=C(Cl)C(=O)c2ccccc2C1=O)c1ccc(C(=O)O)cc1 the “activity change, negative = inhibition” value was -15.5%. For CCc1ccc2nc3sc(C(=O)Nc4nnc(CC)s4)c(N)c3cc2c1, the “activity change, negative = inhibition” value was 122%. For O=c1[nH]c2ccccc2n2c(-c3ccccc3)nnc12, the “activity change, negative = inhibition” value was -11.6%. For N#C/C(=C\C1=C(N2CCOCC2)C(=C\c2ccccc2)/CC1)C(=O)Nc1ccccc1F, the “activity change, negative = inhibition” value was 20.7%. With COc1ccc(Cl)cc1-c1cc(C(=O)Nc2cc(OC)c(OC)c(OC)c2)[nH]n1 the “activity change, negative = inhibition” value was 150%. For CCN(CC)CCOc1ccc2c(c1)C(=NNC(=O)c1ccccn1)c1cc(OCCN(CC)CC)ccc1-2, the Potency was 2150 nM (active). In the case of COc1cccc2c1C(=O)c1c(O)c3c(c(O)c1C2=O)CC(O)(C(C)=NNC(=O)c1ccc(Cl)c(Cl)c1)CC3OC1CC(N)C(O)C(C)O1 (stereo unspecified), the “activity change, negative = inhibition” value is reported as 45.8%. In the case of O=C(Nc1ccccc1)c1nnsc1S(=O)(=O)c1ccc(Cl)cc1, the “activity change, negative = inhibition” value is reported as -19.8%. With Cc1c(CC(=O)N2CCN(C(=O)C3COc4ccccc4O3)CC2)c(=O)oc2c(O)c(O)ccc12 (stereo unspecified) the “activity change, negative = inhibition” value was -28.7%.
